Data: PubChem BioAssay (Tox21)
Where “and” joins values, the source holds several entries; their conditions need not be identical. Identical values can stand only once. Records with an inconclusive call do not appear. Unmarked numbers belong to inactive results. Calls of active or inactive are those of the source. Calls come from the whole dose curve; as a rule, active = well fitted activation curve with a large enough effect in the repeat runs; inconclusive = weak or mixed curves; inactive = flat fitted curve, though single readings scatter.

Experiment: A CellTox Green Cytotoxicity Assay to monitor cytotoxicity in HEK293 cells - 8 hour (AID 1224884); note: nearly all actives have a fitted effect of over 35% in size
Conditions: CellTox Green fluorescence; series mostly up to 76.8 µM; cytotoxicity increase: at the top concentration
Description: National Center for Advancing Translational Sciences [NCATS]
NIH Chemical Genomics Center [NCGC]
U.S. Environmental Protection Agency [EPA]
National Institutes of Environmental Health Sciences [NIEHS]
National Toxicology Program [NTP]
Cell-based models are critical for drug discovery. Determining the natural cytotoxic effects resulting from test compounds is an essential research activity. A CellTox Green Cytotoxicity Assay to monitor cytotoxicity in real time of continues cell culture during 40 hours of the compound treatment was used to screen Tox21 10K library compounds in Hek293 cells. CellTox Green Cytotoxicity Assay is a nonlytic, homogeneous, biofluorescent method to measure cytotoxicity in cell culture after experimental manipulation. The assay system uses a proprietary asymmetric cyanine dye that is excluded from viable cells but preferentially stains the dead cell's DNA. […] Viable cells produce no appreciable increases in fluorescence. Therefore, the fluorescence signal produced by the binding interaction with dead cell DNA is proportional to cytotoxicity.
The mixture of Hek293 cell suspension and reagents were dispensed at 600cells/6 ul/well in 1536-well tissue culture treated black solid bottom plates using a Multidrop dispenser. After the assay plates were incubated at a 37 C/5% CO2 incubator for 5 hours, 23 nL of compounds dissolved in DMSO, positive and negative controls was transferred to the assay plate by a pintool work station. The plates were incubated at 37 C for 40 hours. The fluorescence intensity were measured at 0h, 8h, 16h, 24h, 32h and 40h time points using ViewLux plate reader during compound treatment.
% is set by controls: 0 for no effect and ±100 for the full control effect; potency is the fitted concentration of half-maximal effect.

| Structure (SMILES) | cytotoxicity increase | Potency |
| --- | --- | --- |
| Sc1nc2ccccc2s1 | -7.77% |  |
| CC(C)CCOC(=O)/C=C/c1ccccc1 | 3.33% |  |
| CC(C)(c1cc(Br)c(OCC(Br)CBr)c(Br)c1)c1cc(Br)c(OCC(Br)CBr)c(Br)c1 (stereo not given) | 13.3% [at 35.3 µM] |  |
| CC[N+](CC)(CC)CCOC(=O)C(C1CCCC1)C1CCCC1 | 1.29% [at 35.3 µM] |  |
| ClCCl | -0.256% |  |
| Cc1ccc(C(C)C)cc2c(C)ccc1-2 | 2.51% [at 35.3 µM] |  |
| OC1CCCc2ccccc21 (stereo not given) | -12.1% |  |
| CCCC(=O)OCOC(=O)C1=C(C)NC(C)=C(C(=O)OC)C1c1cccc(Cl)c1Cl (stereo not given) | 7.47% [at 35.3 µM] |  |
| CC(=O)Oc1cc2c(s1)CCN(C(C(=O)C1CC1)c1ccccc1F)C2 (stereo not given) | -5.58% [at 35.3 µM] |  |
| CC(C)CCCCCOC(=O)CCS | -6.21% |  |
| O=C1CCc2cc(OCCCCc3nnnn3C3CCCCC3)ccc2N1 | -20.2% [at 35.3 µM] |  |
| Cc1c(N)cccc1C(F)(F)F | -5.53% [at 35.3 µM] |  |
| Cc1cc(=O)oc2cc(O)cc(O)c12 | 24.2% |  |
| c1ccc(C(O[C@@H]2CCCN(CCc3ccc4c(c3)OCO4)C2)c2ccccc2)cc1 | -3.58% |  |
| CCCCCCCCCCCCCC[N+](C)(C)C |  | 47.3 µM (active) and 43.6 µM (active) |
| COc1ccc(NC(=O)CC(C)=O)cc1 | 4.87% |  |
| CC(=O)c1ccc(C(C)=O)cc1 | -0.715% |  |
| CCC(CC)C(C)CCOC(C)=O (stereo not given) | -12% |  |
| Cc1cc(-c2ccc(N=Nc3cc(S(=O)(=O)O)c4ccccc4c3N)c(C)c2)ccc1N=Nc1cc(S(=O)(=O)O)c2ccccc2c1N | 21.9% |  |
| Nc1cc(Cl)c(O)c(Cl)c1 | 1.09% |  |

| Structure (SMILES) | cytotoxicity increase | Potency |
| --- | --- | --- |
| O=S(=O)(O)c1ccccc1/C=C/c1ccc(-c2ccc(/C=C/c3ccccc3S(=O)(=O)O)cc2)cc1 | 2.45% |  |
| Nc1ccc(NCCO)c([N+](=O)[O-])c1 | -17.9% |  |
| CCCCCCOC(=O)C(C)CC (stereo not given) | 0.655% |  |
| C=C(CC)C(=O)c1ccc(OCC(=O)O)c(Cl)c1Cl |  | inactive |
| C=C(C)C(=O)OCCCCCCCCCC | 7.82% |  |
| Cc1cc(C)c(/C=C2\C(=O)Nc3ccccc32)[nH]1 |  | 16.9 µM (active) |
| Nc1nc(-c2ccccc2)cs1 | 0.892% |  |
| COCCOc1cc2cc(C(=O)NC3CCN(C(C)C)CC3)n(CC(=O)Nc3ccc(Cl)cn3)c2cn1 | -8.76% |  |
| CC[N+](CC)(CC)CCOc1ccc(/C=C/c2ccccc2)cc1 | -12% [at 35.3 µM] |  |
| COc1ccc2cc1Oc1ccc(cc1)C[C@H]1c3c(cc4c(c3Oc3cc5c(cc3OC)CCN(C)[C@@H]5C2)OCO4)CCN1C | 21.7% [at 35.3 µM] |  |
| CC(C)(C)C1CCC(=O)CC1 | -0.531% |  |
| Cc1cccc(C)c1NC(=O)c1ccc(N)cc1 | 8.79% [at 35.3 µM] |  |
| Nc1nc(N)nc(-c2cc(Cl)ccc2Cl)n1 | -11% [at 35.3 µM] |  |
| CN1CCCCC1CCN1c2ccccc2Sc2ccc(S(C)=O)cc21 (stereo not given) | 6.12% [at 35.3 µM] |  |
| COc1cc(S(=O)(=O)O)c(C)cc1N=Nc1c(O)ccc2cc(S(=O)(=O)O)ccc12 | -30.6% |  |
| Cc1nc2n(c(=O)c1CCN1CCC(c3noc4cc(F)ccc34)CC1)CCCC2 | -11.5% [at 35.3 µM] |  |
| CC1(C)[C@@H](O)CC[C@]2(C)[C@H]3C(=O)C=C4[C@@H]5C[C@@](C)(C(=O)O)CC[C@]5(C)CC[C@@]4(C)[C@]3(C)CC[C@@H]12 | -1.06% |  |
| CC(C)=CCC1=C(O)c2ccccc2C(=O)C1=O | 0.671% |  |
| CCCC(=O)OC(C)(C)Cc1ccccc1 | 13% |  |
| S=c1nccc[nH]1 | -10.9% |  |
